# Screens: PubChem BioAssay, National Center for Advancing Translational Sciences (NCATS)
# In the library only some 11% were active in any assay of this set; here they are far more common.
# PNC inhibitor: blocks assembly of the perinucleolar compartment; PC3M PTB-GFP, PNC prevalence imaging, 16 h; hits give low values; activity change (PNC), negative = inhibition, % at 10 µM; 140,000 tested, 3.1% active; AID 2417;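 active = readout at or below -70, meaning at least 70% loss of cells showing the perinucleolar compartment, a nuclear body marking cancer cells; inconclusive = readout between -30 and a set limit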;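 note: plate controls were DMSO wells for no effect and camptothecin positive control wells for full effect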
#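 Read-out is percentage of cells bearing a perinucleolar compartment, from automated 20x imaging of fixed, Hoechst-stained PC3M PTB-GFP cells. Cells were seeded 4 h, then exposed 16 h to compound (23 nl of library stock) in duplicate plates.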
# CBFb-RUNX1 inh: CBF-beta/RUNX1 interaction disruption; Q01196+Q13951; Potency, µM (top dose mostly 59.8 µM), inactives show at the highest dose activity, negative = inhibition, actives largely listed as inhibitors; AlphaScreen CBFb-His/RUNX1-biotin binding, biochemical; AID 1477; 230,000 tested, under 10 active; note: % of control where 0% means no effect
#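 Bead-based AlphaScreen assay; binding partners His-tagged CBF-beta and biotinylated RUNX1 at 30 nM each. Compound exposure 15 min after a 20-min protein preincubation; bead step 90 min; all steps at room temperature.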
# HTT cytoprotect: cytoprotection in Huntington HTT-Q103 PC12 cell model; PC12 HTT-Q103 induced, cytoprotection, ATP luminescence, 40 h; Potency, µM (titrated, usually from 56.4 µM), inactives show cytoprotection (ATP increase), most hits filed as activators; 230,000 tested, 0.14% active; note: potency is the fitted concentration of half-maximal effect; % of control where 0% means no effect; nearly all actives have a fitted effect of over 45% in size
#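 Rat PC12, Q103 Htt exon1-GFP fusion, ecdysone promoter; tebufenozide inducer 100 nM final; compound titration; qHTS, 1500 cells/well; ATPlite luminescent read.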
# HPGD block: HPGD (human) dehydrogenase inhibition. P15428. purified HPGD, NADH fluorescence kinetic, PGE2 substrate. Potency, µM, for inactives: at the highest dose activity change, negative = inhibition, usual class: inhibitors. 150,000 tested, 4.3% active. AID 894; active = well fitted inhibition curve with a large enough effect, not every such curve was filed as active; inconclusive = small, poorly fitted or top-dose-only effect, or another doubt; inactive = no such curve, though single readings can be large or run the other way; note: potency is the fitted concentration of half-maximal effect; % is set by controls: 0 for no effect and ±100 for the full control effect
# Target sequence (P15428 whole entry, looked up): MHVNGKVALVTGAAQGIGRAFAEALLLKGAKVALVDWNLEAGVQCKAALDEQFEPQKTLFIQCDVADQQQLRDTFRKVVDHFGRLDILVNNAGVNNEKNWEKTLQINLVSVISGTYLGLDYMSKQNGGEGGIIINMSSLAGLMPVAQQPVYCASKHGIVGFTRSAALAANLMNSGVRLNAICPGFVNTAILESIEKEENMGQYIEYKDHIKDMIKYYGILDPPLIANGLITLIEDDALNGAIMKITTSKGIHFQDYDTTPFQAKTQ
#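 NADH formation kinetics: reaction with 30 uM PGE2 and 1 mM NAD+ (final), 20 nM enzyme, Tris-HCl pH 8 with Tween 20, after 15 min compound preincubation at room temperature. Fluorescence change, last versus first of five reads.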
# HttQ103 aggreg: reduces HttQ103-GFP aggregates in PC12 cells. PC12 HttQ103-GFP aggregates, Acumen cytometry, 40 h. Potency, µM (highest dose often 46.1 µM), without a hit: top-dose activity change, negative = inhibition, most hits filed as inhibitors. 220,000 tested, 1.1% active; note: potency is the fitted concentration of half-maximal effect; % is set by controls: 0 for no effect and ±100 for the full control effect; nearly all actives have a fitted effect of over 60% in size
#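 Quantitative HTS on tebufenozide-induced (100 nM) PC12 cells stably expressing polyQ103 Huntingtin exon 1–GFP. Reduction of bright GFP aggregates, detected by laser scanning cytometry after lysis, identified actives across the titration.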
# ALDH1A1 inh: inhibitors of human aldehyde dehydrogenase 1A1 | P00352 | Purified ALDH1A1, NADH fluorescence, propionaldehyde substrate | Potency, µM (top dose mostly 75.3 µM), for the others: at the top dose activity, negative = inhibition, usual class: inhibitors | 220,000 tested, 7.3% active; active = well fitted inhibition curve with a large enough effect, not every such curve was filed as active; inconclusive = small, poorly fitted or top-dose-only effect, or another doubt; inactive = no such curve, though single readings can be large or run the other way;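 note: potency is the fitted concentration of half-maximal effect; plate controls were no enzyme wells and a reference inhibitor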
# Target sequence (P00352 whole entry, looked up): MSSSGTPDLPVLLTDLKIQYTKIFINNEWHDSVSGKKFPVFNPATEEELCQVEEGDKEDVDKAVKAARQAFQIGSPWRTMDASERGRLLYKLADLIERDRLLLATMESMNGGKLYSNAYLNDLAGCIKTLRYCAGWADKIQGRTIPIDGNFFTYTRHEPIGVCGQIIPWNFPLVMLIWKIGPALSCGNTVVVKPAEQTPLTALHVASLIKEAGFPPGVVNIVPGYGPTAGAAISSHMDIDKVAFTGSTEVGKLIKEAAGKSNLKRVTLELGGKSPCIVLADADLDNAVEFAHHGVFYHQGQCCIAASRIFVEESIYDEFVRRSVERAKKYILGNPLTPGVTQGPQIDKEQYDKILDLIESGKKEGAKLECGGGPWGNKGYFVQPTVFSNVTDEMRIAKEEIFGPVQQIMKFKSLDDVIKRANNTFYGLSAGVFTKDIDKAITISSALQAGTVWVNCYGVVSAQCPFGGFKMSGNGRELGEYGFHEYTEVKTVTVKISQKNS
# An asterisk follows results filed as active; ? = inconclusive; . = not tested or not shown; ! = repeats disagree; [ ] = dose if it differs, or a comment. Unless noted, calls come from the whole dose curve; as a rule, active = well fitted curve in the direction sought with a large enough effect; inconclusive = small, poorly fitted or top-dose-only effect, or another doubt; inactive = no such curve, though single readings can be large; an effect the other way counts as inactive or inconclusive.
SMILES,PNC inhibitor,CBFb-RUNX1 inh,HTT cytoprotect,HPGD block,HttQ103 aggreg,ALDH1A1 inh
O=C(Cn1nc(C(=O)O)c2ccccc2c1=O)Nc1ccc2c(c1)C(=O)c1ccccc1C2=O,.,2.6%,4.3%[10 µM],.,-2.5%[9.22 µM],?
CS[C@]12C(=O)C[C@]3(C)[C@@H](CC[C@@]3(O)C(=O)CO)[C@@H]1CCC1=CC(=O)CC[C@]12C,.,.,-8.7%[10 µM],-2.7%,.,-10.9%[13.5 µM]
O=C(NNC(=S)Nc1ccccc1)c1ccncc1,-12.5,1.9%,3.4%,-11.4%,4.2%,?
CCCn1c(/N=C/c2ccc3c(c2)OCO3)nc2ccccc21,24.7,-2.2%,6.5%[10 µM],-24.1%,3.2%,14.1µM*
NC(=O)C[C@H](N)C(N)=O,.,.,2.7%[10 µM],-14.3%,.,-0.5%[13.5 µM]
Cc1nonc1C(=O)N/N=C/c1ccc(O)c(O)c1,-16.3,-5.7%,-5.8%[10 µM],31.6µM*,-9.1%,-8.5%
CN(C)/C=C1\C(=O)N(c2ccc(Cl)cc2)CS1(=O)=O,?,-0.4%,-38.2%,15.8µM*,8.2%,4.9%
COc1ccc(C(=O)COC(=O)C2CCN(S(=O)(=O)c3cccc4cccnc34)CC2)cc1,32.6,1.7%,-3.8%[10 µM],-11.5%,2.6%,-3.5%
Cc1ccc2c(c1)C(N1CCN(C)CC1)=Nc1cccnc1N2,.,2.7%,-4.0%[1.9 µM],-15.7%,.,-1.8%
CCOc1ccc(OCc2ccc(C(=O)N/N=C(\C)c3ccccn3)cc2)cc1,.,?,-41.0%[10 µM],.,?,?
COc1cc(OC)cc(-c2nc3ccccc3c(=O)n2OC(=O)c2ccc(Br)cc2)c1,-116.4*,-2.9%,27.6%[10 µM],-16.2%,-26.5%,-4.4%
CC(C)c1ccc(C(=O)NC(=S)NCc2cccnc2)cc1,?,1.4%,.,-12.9%,-22.6%,28.2µM*
Fc1c(F)c(F)c(N=Cc2ccc3ncccc3c2)c(F)c1F,-29.9,-17.2%,.,-6.9%,-0.7%,8.91µM*
O=C1CC(N2CCN(Cc3ccccc3)CC2)C(=O)N1c1ccccc1 (configuration not stated),13.9,1.5%,-7.3%,-2.4%,-5.8%,-13.6%
COc1ccc(CCNC(=S)NC(=O)c2cccc(Cl)c2)cc1OC,.,-11.2%,9.0%[10 µM],.,9.3%[9.22 µM],.
CCn1c(N2CCN(CC(=O)c3c(C)n(C)c4ccccc34)CC2)nc2c1c(=O)[nH]c(=O)n2C,?,-0.1%,-7.4%[0.074 µM],-0.1%,5.4%,?
COc1ccccc1NC1=C(N2CCCCC2)C(=O)c2ccccc2C1=O,-84.7*,6.6%,-48.5%[10 µM],-4.4%,12.6µM*,10µM*
Cc1ccc(OCC(=O)NNC(=S)NC(=O)C(C)(C)C)c(Br)c1,.,-13.5%,.,.,11.2µM*,-10.3%
O=C(NCc1nnc(SCc2ccc(F)cc2)n1-c1ccc(F)cc1)C12CC3CC(CC(C3)C1)C2,-18.2,-8.4%,-8.2%[10 µM],-6.8%,-29.7%,-1.4%
CC1CC2=C(NC(=S)NC2c2ccccc2F)/C(=C/c2ccccc2F)C1 (configuration not stated),.,?,-68.1%,.,-26.4%,0.562µM*
CS(=O)(=O)c1ccc(C(=O)Nc2cc(S(C)(=O)=O)ccc2Cl)cc1,11.1,0.1%,9.2%[10 µM],.,4.3%,6.1%
Cc1ccc(NC(=O)COC(=O)CN2C(=O)c3ccccc3C2=O)cc1S(=O)(=O)N(C)C,.,2.9%,-18.8%,.,5.8%,?
COc1ccc(/C=N/n2c(-c3cccs3)n[nH]c2=S)cc1,23.4,-14.6%,-61.4%,3.98µM*,-14.8%,-8.7%
O=C(CN1C(=O)CCS(=O)(=O)c2ccccc21)Nc1ccc2c(c1)OCCO2,-100.0*,-4.1%,1.5%[10 µM],-9.5%,2.6%,10.1%
O=C1Oc2ccccc2C(=O)/C1=C/N1CCN(c2ccccc2F)CC1,.,4.2%,-13.7%,.,18.9%,17.8µM*
SMILES,PNC inhibitor,CBFb-RUNX1 inh,HTT cytoprotect,HPGD block,HttQ103 aggreg,ALDH1A1 inh
CCOC(=O)c1ccc(N2C(=O)CC(N3CCN(Cc4ccccc4)CC3)C2=O)cc1 (configuration not stated),5.0,3.2%,-8.0%,-4.0%,2.8%,28.2µM*
CCOc1cc(CNCC2CCCN2CC)cc(Cl)c1OC (configuration not stated),.,-0.1%,-27.9%,.,-7.5%,-0.1%
CCOc1ccc(C(C)=O)cc1CC(C(N)=O)C(N)=O,15.2,-3.0%,8.8%,-11.8%,4.9%[9.22 µM],-12.2%
Cc1nc(CN2CCCCC2)cc(=O)[nH]1,.,12.5%,9.9%[10 µM],.,0.9%,8.3%
COc1nc(N(C)C)nc(N(OC)S(=O)(=O)c2ccccc2Cl)n1,8.6,1.4%,-22.6%,-1.5%,20.9%[9.22 µM],0.0%
CCOC(=O)c1cnc(SC2CC(=O)N(c3cccc(OC)c3)C2=O)nc1N (configuration not stated),?,2.3%,-2.1%,.,-28.1%,-0.7%
O=C(NCCc1ccccc1)C1CCN(S(=O)(=O)N2CCCC2)CC1,0.2,6.4%,7.7%,-9.4%,2.5%,?
COc1cc(C)ccc1S(=O)(=O)n1nc(C)cc1C,.,6.0%,11.1%[10 µM],.,-0.8%[9.22 µM],-3.3%
S=C1NC(c2cccs2)=CC(c2ccc(Br)cc2)N1 (configuration not stated),63.1,6.1%,?,31.6µM*,?,0.398µM*
COC(=O)c1ccc(C)c(-n2c(C)cc(C=O)c2C)c1,-24.0,?,.,-21.1%,-11.5%,1.78µM*
COC(=O)C/C=C\[C@@H](C)[C@@H](CO)NS(=O)(=O)c1ccc(C)cc1,.,10.0%[13.1 µM],?,.,.,?
C[C@H](N)CCCP(=O)(O)O,.,-2.2%,-14.7%,.,.,?
COC(=O)c1ccc(NC2CC(=O)N(c3ccccc3C)C2=O)cc1 (configuration not stated),17.8,0.4%,-4.7%,-17.4%,-2.1%,12.6µM*
CCOc1ccc(N2C(=O)CC(NCCNc3ccc(C(=O)c4cccs4)cc3)C2=O)cc1 (configuration not stated),.,-14.7%,-34.5%,.,14.0%,22.4µM*
Cc1cccc(CSC(=N)N)c1,-115.2*,0.9%,5.0%[10 µM],.,-6.4%,8.1%
CCC(C)(C)NC(=O)CN(Cc1cccs1)C(=O)C(=O)Nc1ccc2c(c1)OCCO2,7.2,-3.1%,-30.9%,-16.2%,-1.6%,?
O=C(NC1CCCCC1)C1CCN(S(=O)(=O)c2cccc3nsnc23)CC1,-10.8,-2.1%,-3.4%,0.1%,2.8%,22.9%
CCc1cc(/C(Cc2ccccn2)=N\Nc2ccccc2)c(O)cc1O,.,-9.0%,-50.2%,.,5.6%,7.94µM*
CC(C)=CCC/C(C)=C/CO/N=C1/C[C@@H](O)[C@@H](O)[C@@H]2[C@H]3C(=O)N(c4ccc(F)cc4F)C(=O)[C@@H]3CC[C@H]12,.,19.5%[13.1 µM],-10.7%[10 µM],.,.,-10.9%[13.5 µM]
O=C(CSC1CCCCC1)Nc1ccccc1Br,?,0.2%,?,17.8µM*,-0.4%,1.1%
O=C(NCc1ccccc1)c1ccc(-c2ccccc2C(F)(F)F)o1,-84.2*,25.6%[89.1 µM],-147.4%,31.6µM*!,?,25.1µM*!
C[C@H]1Cc2c(COc3ccccc3)nc3c(c2CO1)CN(S(=O)(=O)c1ccc(Cl)c2nonc12)CC3,.,15.1%[13.1 µM],-17.7%[10 µM],-4.4%,.,?
COC(=O)[C@@H]1OC(c2ccccc2)O[C@H]1C(=O)OC,.,13.6%,.,.,.,.
